From PubChem BioAssay (EPA / NIEHS) come the findings set out here.

Active and inactive are the calls of the source. Rule for the calls: active = hit-call score of the fitted dose curve at least 0.9, where 1 is the maximum; inactive = score below 0.9.

The assay is described as follows: ATG_M_19_CIS: Attagene CIS-FACTORIAL HepG2 Assay for M19 Transcription Factor (Internal Marker) (AID 2282939). Particulars: HepG2 Attagene CIS-FACTORIAL M19 internal marker reporter; actives raise or lower the signal. The method, then: ATG_CIS is a cell-based, multiplexed-readout assay that uses HepG2, a human liver cell line, with measurements taken at 24 hours after chemical dosing in a 24-well plate.ATG_M_19_CIS is one of 52 assay component(s) measured or calculated from the ATG_CIS assay. It is designed to make measurements of mRNA induction, a form of inducible reporter, as detected with fluorescence intensity signals by Reverse transcription polymerase chain reaction (RT-PCR) and Capillary electrophoresis technology.Data from the assay component ATG_M_19_CIS was analyzed into 1 assay endpoint. This assay endpoint, ATG_M_19_CIS, was analyzed with bidirectional fitting relative to DMSO as the negative control and baseline of activity. Using a type of inducible reporter, measures of mRNA for gain or loss-of-signal activity can be used to understand the background control at the transcription factor-level as they relate to the gene . Furthermore, this assay endpoint can be referred to as a secondary readout, because this assay has produced multiple assay endpoints where this one serves a background control function. To generalize the intended target to other relatable targets, this assay endpoint is annotated to the background measurement intended target family, where the subfamily is internal marker.
Human liver HepG2 cells are transiently transfected with multiple reporter transcription units (MRTUs) in 6-well plates using FuGene 6 reagent (Roche; 3 ml FuGene/1 mg DNA). The MRTU constructs are regulated by a cis-regulating element (promoter). […] A major difference between the CIS and TRANS system is that in CIS activities of endogenous TFs are measured, whereas the TRANS assay evaluates changes in activities of exogenous, chimeric NR-Gal4 proteins. […] At the end of 24 hour incubation, total RNA was isolated using TriZol reagent (Invitrogen). The isolated RNA is then reverse-transcribed using oligo(dT) primer and Mo-MLV reverse transcriptase (Invitrogen) with DNAse I (Ambion) treatment for 30 min. The one-tenth of the produced cDNA was amplified by PCR using Taq DNA polymerase (Invitrogen) and two reporter sequence-specific primers. The PCR products were fluorescently labeled by primer extension with 6-arboxyfluorescein (6-FAM) 5'-labeled reporter sequence-specific primer (2 min at 95 C, 20 s at 68 C and 10 min at 72 C) and these products were digested with 5U of HpaI (New England Biolabs) for 2h at 37 C. The fragments were purified using Qiaquick PCR columns (Qiagen), analyzed on an ABI 3130xL genetic analyzer (Applied Biosystems) with peak positions identified by using a set of X-rhodamine (ROX)-labeled MapMarker1000 molecular weight standards (BioVentures). The raw capillary electrophoresis data was processed using Attagraph software (Attagene).
Turning to `CCNC(=O)NC(=O)C(C#N)=NOC`, the compound was called inactive.

For `CC(C)(C)C(=O)C(Oc1ccc(Cl)cc1)n1cncn1` (stereo not given), the compound was called inactive.

`CC(C)N1C(=O)c2ccccc2NS1(=O)=O`: the call was inactive.

Take `Cn1c(-c2ccccc2)cc(-c2ccccc2)[n+]1C`: the result was inactive.

`CCOP(=O)(OCC)Oc1nc(Cl)c(Cl)cc1Cl`: the compound was called inactive.

With `Nc1c(Cl)c(F)nc(OCC(=O)O)c1Cl`, the compound was classed as inactive.

With `Cc1ccc(N=CN(C)C=Nc2ccc(C)cc2C)c(C)c1`, the result was inactive.

`CCCN(CC)CC1COC2(CCC(C(C)(C)C)CC2)O1` (stereo not given): the compound was classed as inactive.

With `CC(C)Nc1nc(Cl)nc(NC(C)C)n1`, the compound was classed as inactive.

Consider `COC(=O)N(C(=O)N1CO[C@@]2(C(=O)OC)Cc3cc(Cl)ccc3C2=N1)c1ccc(OC(F)(F)F)cc1`, for which the call was inactive.

On to `N#Cc1c[nH]cc1-c1cccc2c1OC(F)(F)O2`, for which the call was inactive.

Consider `CS(=O)(=O)c1cc(C(F)(F)F)ccc1C(=O)c1cnoc1C1CC1`, for which the compound was classed as inactive.

Turning to `CCN(CC)c1nc(C)cc(OP(=S)(OC)OC)n1`, the outcome was inactive.

Take `O=P(O)(O)CCCl`: the result was inactive.

For `COc1ccc(-c2ccccc2)cc1NNC(=O)OC(C)C`, the compound was called inactive.

On to `COC(=O)NC(=S)Nc1ccccc1NC(=S)NC(=O)OC`, for which the call was inactive.

Turning to `CCCCC(C#N)(Cn1cncn1)c1ccc(Cl)cc1` (stereo not given), the compound was classed as inactive.

As for `COCC(=O)N(c1c(C)cccc1C)C(C)C(=O)OC` (stereo not given), the outcome was inactive.

Turning to `Clc1nc(Cl)nc(Nc2ccccc2Cl)n1`, the compound was classed as inactive.

`COc1cc(Cl)c(OC)cc1Cl`: the result was inactive.

On to `CCCCC(O)(Cn1cncn1)c1ccc(Cl)cc1Cl` (stereo not given), for which the compound was called inactive.

Regarding `CCN(CC)C(=O)C(C)Oc1cccc2ccccc12` (stereo not given), the call was inactive.

As for `Nc1c(Cl)c(Cl)nc(C(=O)O)c1Cl`, the compound was called inactive.

Take `CC1(C)C(C=C(Cl)Cl)C1C(=O)OC(C#N)c1cccc(Oc2ccccc2)c1` (stereo not given): the compound was classed as inactive.

With `CC(C)N1C(=O)N(c2ccccc2)CSC1=NC(C)(C)C`, the outcome was inactive.

Take `CNC(=O)N(C)c1nnc(C(C)(C)C)s1`: the outcome was inactive.

Consider `CCNP(=S)(OC)O/C(C)=C/C(=O)OC(C)C` (stereo not given), for which the compound was called inactive.

For `CCOc1cc(C(C)(C)C)ccc1C1COC(c2c(F)cccc2F)=N1` (stereo not given), the result was inactive.

On to `Cc1nc(N(C)C)nc(OC(=O)N(C)C)c1C`, for which the result was inactive.

With `CO/N=C(/C1=NOCCO1)c1ccccc1Oc1ncnc(Oc2ccccc2Cl)c1F`, the call was inactive.

In the case of `N#Cc1c(Cl)cccc1Cl`, the call was inactive.

Regarding `CNC(=O)Oc1cccc2ccccc12`, the call was inactive.

For the compound `CS(=O)(=O)c1ccc(C(=O)C2C(=O)CCCC2=O)c([N+](=O)[O-])c1`, the compound was called inactive.

With `COCC(C)N(C(=O)CCl)c1c(C)csc1C` (stereo not given), the outcome was inactive.

As to `Cc1cc(C)nc(Nc2ccccc2)n1`, the outcome was inactive.

With `C=CCOC(=O)C(C)(C)OC(=O)c1cc(-n2c(=O)cc(C(F)(F)F)n(C)c2=O)ccc1Cl`, the outcome was inactive.

`CCOP(=S)(OCC)Oc1nc(Cl)n(C(C)C)n1`: the result was inactive.

For `COP(=O)(OC)O/C(C)=C/C(=O)N(C)C`, the result was inactive.

In the case of `N#CN=C1SCCN1Cc1ccc(Cl)nc1`, the compound was called inactive.

For `CC(C)=CC1C(C(=O)OCc2coc(Cc3ccccc3)c2)C1(C)C` (stereo not given), the call was inactive.
